Data published in PubChem BioAssay.
For part of these data: Entries with a potency or affinity are not part of this list. Active and inactive are the calls of the source. Unless noted, no rule for the calls is given here.

Columns and labels:
[1] = biological target: Cell division control protein 42 homolog (Homo sapiens) (UniProt P60953); assay: activated mutant Cdc42 GTP-binding inhibitors, dose response, biochemical, multiplex bead flow cytometry, Bodipy-FL-GTP (AID 1333;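 active = fitted half-maximal concentration within the tested dose range, moderate curve steepness, a statistically real signal drop, and little compound fluorescence or tag-binding interference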)
[2] = biological target: Cell division control protein 42 homolog (Homo sapiens) (UniProt P60953); assay: wildtype Cdc42 GTP-binding inhibitors, dose response, biochemical, multiplex bead flow cytometry, Bodipy-FL-GTP (AID 1334;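 active = fitted half-maximal concentration within the tested range, moderate curve steepness, significant signal drop, and little compound fluorescence or bead-linkage interference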); details: bead-based flow cytometry, Bodipy-FL-GTP binding to GST-Cdc42; at 100 µM (top of the series) unless noted
[3] = biological target: GTPase HRas (Homo sapiens) (UniProt P01112); assay: inhibitors of GTP binding to wildtype Ras, dose response, biochemical, multiplex bead flow cytometry (AID 1335;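 active = fitted half-maximal concentration within 10 nM to 100 µM, steepness 0.5 to 2, significant signal drop, low assay interference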); details: bead-based flow cytometry, Bodipy-GTP binding to GST-Ras; at 100 µM (top of the series) unless noted
[4] = tested on: Ras-related protein Rab-7a (dog), GTP binding; assay: Rab7 GTP binding inhibitors, potency, dose response, biochemical, wildtype, multiplex bead flow cytometry (AID 1336)
[5] = biological target: Ras-related C3 botulinum toxin substrate 1 (Homo sapiens) (UniProt P63000); assay: wildtype Rac1 GTP binding inhibitors, dose response, biochemical, multiplex bead flow cytometry (AID 1340;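 active = dose curve with midpoint inside tested range, moderate steepness, plateau gap beyond fit error, low compound glow and bead-link interference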); details: GST-Rac1 beads, Bodipy-FL-GTP binding; at 100 µM (top of the series) unless noted
[6] = biological target: GTPase HRas (Homo sapiens) (UniProt P01112); assay: activated Ras mutant GTP binding inhibitors, dose response, biochemical, multiplex bead flow cytometry (AID 1341;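 active = dose-response curve with midpoint inside the tested range, moderate steepness, significant amplitude and little compound fluorescence or bead-attachment interference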;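 also: GST-tagged constitutively activated Ras mutant immobilized on beads and multiplexed with other GTPases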)

Cell division control protein 42 homolog (Homo sapiens), sequence (P60953 whole entry, looked up): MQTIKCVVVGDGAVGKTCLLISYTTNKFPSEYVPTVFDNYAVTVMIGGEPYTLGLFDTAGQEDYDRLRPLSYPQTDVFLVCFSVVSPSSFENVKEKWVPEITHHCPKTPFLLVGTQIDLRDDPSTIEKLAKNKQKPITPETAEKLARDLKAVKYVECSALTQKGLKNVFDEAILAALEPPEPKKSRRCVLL
GTPase HRas (Homo sapiens), sequence (P01112 whole entry, looked up): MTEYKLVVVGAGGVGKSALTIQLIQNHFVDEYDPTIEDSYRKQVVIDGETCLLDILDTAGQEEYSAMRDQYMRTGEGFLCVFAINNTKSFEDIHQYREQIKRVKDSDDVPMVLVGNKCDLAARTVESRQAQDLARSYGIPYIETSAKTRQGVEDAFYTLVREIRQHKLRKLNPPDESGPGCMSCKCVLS

Compound | outcome [1] | fluorescence, percent of control (lower = inhibition) [2] | GTP binding, percent of control [3] | outcome [4] | GTP binding signal, raw median fluorescence (lower = inhibition) (MCF (arbitrary fluorescence units)) [5] | outcome [6]
CCC1CCCCN1S(=O)(=O)c1ccc(NC(=O)CSc2ncccc2C(=O)O)cc1 (stereo not given) | inactive | 43.1% | 57.5% | inactive | 109 | inactive
COc1cc(/C=N/NC(=O)CSc2n[nH]c(=O)[nH]c2=O)cc(OC)c1O | inactive | 36% | 78.9% | inactive | 178 | inactive
COc1ccc(C=O)cc1CSc1ncccc1C(=O)O | inactive | 61.6% | 88.9% | inactive | 33.8 | inactive
CC(C)C(=O)N1CCN(c2ccccc2NC(=O)c2cccc(Cl)c2)CC1 | inactive | 34.8% | 82.2% | inactive | 269 | inactive
COc1cc(/C=N/Nc2nn3cnnc3c3ccccc23)ccc1O | inactive | 50.3% | 122% | inactive | 90.4 | inactive
Cc1nnc2ccc(-c3cccc(NC(=O)c4ccco4)c3)nn12 | inactive | 28.7% | 59.2% | inactive | 131 | inactive
CCOc1ccc(NC(=S)N=Nc2c(O)[nH]c3ccccc23)cc1 | inactive | 35.5% | 74.3% | inactive | 170 | inactive
CC(=O)Nc1ccc(/C=N/NC(=O)CCN2CCN(c3ccccc3)CC2)cc1 | inactive | 33.8% | 74.7% | inactive | 140 | inactive
O=C(O)Cn1c(SCCOc2ccccc2Cl)nc2ccccc21 | inactive | 60.2% | 86.5% | inactive | 30.5 | inactive
O=S1(=O)N=C(N(CCO)/N=C/C=C/c2ccccc2)c2ccccc21 | inactive | 22.8% | 35.3% | inactive | 101 | inactive
COc1cccc2cc(-c3ccnc(=S)[nH]3)oc12 | inactive | 33.3% | 70.7% | inactive | 140 | inactive
O=[N+]([O-])c1cc2oc3c(c2c(C=NCc2ccccc2)c1O)CCCC3 | inactive | 44.5% | 58.7% | inactive | 179 | inactive
CCOc1ccc(-n2nc3c(=O)[nH]nc(C)c3c2C)cc1 | inactive | 46.5% | 60.9% | inactive | 189 | inactive
Cc1ccccc1OCCn1cc(C(=O)O)c2ccccc21 | inactive | 96.9% | 131% | inactive | 83.8 | inactive
O=C1/C(=C/c2ccc(N3CCOCC3)o2)SC(=Nc2ccccc2)N1CCc1c[nH]c2ccccc12 | inactive | 104% | 114% | inactive | 242 | inactive
N#Cc1c2nc3ccccc3nc2n2cc(NC(=O)c3ccc(F)cc3)ccc12 | inactive | 49.3% | 64.8% | inactive | 158 | inactive
Fc1cccc(CSc2ccc3nnc(-c4cccnc4)n3n2)c1 | inactive | 33.8% | 73.3% | inactive | 183 | inactive
COc1cccc(OC)c1-c1nn2c(-c3cc(-c4ccccc4)n[nH]3)nnc2s1 | inactive | 131% [at 33.3 µM] | 1380% | inactive | 438 [at 33.3 µM] | inactive
Cc1cccc(OCCn2c(SCCC(=O)O)nc3ccccc32)c1 | inactive | 58% | 85.4% | inactive | 28.9 | inactive
COc1ccc(N(CC(=O)Nc2cccc(C)c2C)S(=O)(=O)c2c(C)n[nH]c2C)cc1 | inactive | 33.4% | 74.3% | inactive | 170 | inactive

Compound | outcome [1] | fluorescence, percent of control (lower = inhibition) [2] | GTP binding, percent of control [3] | outcome [4] | GTP binding signal, raw median fluorescence (lower = inhibition) (MCF (arbitrary fluorescence units)) [5] | outcome [6]
CCOC(=O)c1c(NC(=O)/C=C/c2ccc3c(c2)OCO3)sc(C)c1CC | inactive | 30.9% | 75.9% | inactive | 256 | inactive
Cc1ccc(S(=O)(=O)N2CC3(C)CN(S(=O)(=O)c4ccc(C)cc4)CC(C)(C2)C3O)cc1 (stereo not given) | inactive | 50% | 61.9% | inactive | 204 | inactive
Cn1cc(C=C2C(=O)CC(C)(C)CC2=O)c2ccccc21 | inactive | 49.4% | 66.4% | inactive | 180 | inactive
O=C(O)c1ccccc1SCc1ccc2c(c1)OCO2 | inactive | 71% | 79.2% | inactive | 0 | inactive
COc1ccc(-n2c(C)cc(/C=C3\SC(=S)N(Cc4ccco4)C3=O)c2C)cc1 | inactive | 75.8% | 89.9% | inactive | 230 | inactive
COc1cc(/C=N/NC(N)=O)cc([N+](=O)[O-])c1O | inactive | 35.1% | 78.6% | inactive | 175 | inactive
Cc1cccc(OCC(=O)N/N=C/c2ccc3c(c2)OCO3)c1 | inactive | 34.8% | 89.5% | inactive | 256 | inactive
Cc1ccc(-c2ccc(/C=C3\SC(N4CCOCC4)=NC3=O)o2)cc1 | inactive | 31.4% | 71.6% | inactive | 195 | inactive
CCCN1C(=O)/C(=C\C=C2/Sc3ccccc3N2CC)SC1=S | inactive | 34.7% | 57.8% | inactive | 181 | inactive
Cc1cc(C)n(C(=O)CNC(=O)c2ccc3c(c2)OCCO3)n1 | inactive | 53.2% | 61.7% | inactive | 200 | inactive
N#C/C(=C/c1ccc(O)c([N+](=O)[O-])c1)C(=O)Nc1ccccc1 | inactive | 31.5% | 77.4% | inactive | 193 | inactive
COc1cc(C(=S)NCc2ccccc2)cc(Br)c1O | inactive | 23.5% | 56.3% | inactive | 246 | inactive
O=C(COc1ccccc1C(=O)N/N=C\c1ccc(O)c(O)c1)N/N=C/c1ccc(O)c(O)c1 | inactive | 38% | 157% | inactive | 193 | inactive
Cc1nc(Nc2ccc(C(=O)O)cc2)nc(Nc2ccc(C(=O)O)cc2)c1[N+](=O)[O-] | inactive | 28.7% | 64.9% | inactive | 111 | inactive
CCOC(=O)N1CCN(Cc2cn[nH]c2-c2cc3ccccc3o2)CC1 | inactive | 34.4% | 82.1% | inactive | 246 | inactive
CCn1c2ccccc2c2nnc(SCC(=O)NCCOC)nc21 | inactive | 50.8% | 59.6% | inactive | 0 | inactive
CC(C)c1nc2oc3c(=O)[nH]cnc3c2c2c1CCC2 | inactive | 80% | 108% | inactive | 138 | inactive
O=C(O)c1ccc(CSCc2cccc(Cl)c2)o1 | inactive | 57.3% | 81.4% | inactive | 30.1 | inactive
Cc1cc(C(F)F)n2nc(C(=O)Nc3ccc(S(=O)(=O)N4CCCCCC4)cc3)nc2n1 | inactive | 36.8% | 82.1% | inactive | 257 | inactive
O=C(N/N=C/c1ccc2nccnc2c1)c1cccc([N+](=O)[O-])c1 | inactive | 42.7% | 86.9% | inactive | 203 | inactive

Compound | outcome [1] | fluorescence, percent of control (lower = inhibition) [2] | GTP binding, percent of control [3] | outcome [4] | GTP binding signal, raw median fluorescence (lower = inhibition) (MCF (arbitrary fluorescence units)) [5] | outcome [6]
COc1cccc(C2CC(c3ccccc3)Nc3ncnn32)c1 (stereo not given) | inactive | 38.6% | 80.1% | inactive | 242 | inactive
Cn1nnnc1SCc1ccc(C(=O)Nc2nccs2)cc1 | inactive | 36.8% | 47.9% | inactive | 126 | inactive
COc1ccc(-c2csc(NC(=O)Cc3cccc4ccccc34)c2C(=O)O)cc1 | inactive | 27.2% | 66.7% | inactive | 187 | inactive
Cn1c(=O)cc(N2CCOCC2)[nH]c1=O | inactive | 37.4% | 84.8% | inactive | 262 | inactive
O=C(O)c1ccccc1C(=O)OCc1ccccc1 | inactive | 105% | 365% | inactive | 408 | inactive
O=C(O)c1ccccc1NCc1ccc(Cl)cc1 | inactive | 79.2% | 95.6% | inactive | 50.2 | inactive
O=C(O)c1ccc(COc2ccc(F)cc2)o1 | inactive | 61.2% | 87.5% | inactive | 35 | inactive
Cc1ccc(OCCSc2nc3ccccc3n2CC(=O)O)c(C)c1 | inactive | 55.9% | 85% | inactive | 29.2 | inactive
Cc1ccccc1NC(=O)c1ccc(NC(=O)C2CC(=O)OC23CCCCC3)cc1 (stereo not given) | inactive | 32.9% | 76.1% | inactive | 195 | inactive
CSc1nc2nccc(-c3ccc(-c4ccccc4)cc3)n2n1 | inactive | 79.7% | 132% | inactive | 138 | inactive
O=C(O)c1ccc(CNCc2ccccc2Cl)s1 | inactive | 62% | 86.6% | inactive | 32.2 | inactive
Cc1ccn2c(NCc3ccc4c(c3)OCO4)c(-c3ccc(O)cc3)nc2c1 | inactive | 60.4% | 75% | inactive | 0 | inactive
O=C(C#Cc1cccc(O)c1)c1ccc([N+](=O)[O-])cc1 | inactive | 71.6% | 196% | inactive | 138 | inactive
O=C(O)c1ccccc1NCc1ccc2c(c1)OCO2 | inactive | 69.6% | 89.5% | inactive | 54 | inactive
O=c1c2ccc([N+](=O)[O-])cc2ncn1CCOc1ccccc1 | inactive | 48.1% | 95.3% | inactive | 188 | inactive
Cc1ccc(C(=O)O)c(OCc2ccccc2C)c1 | inactive | 62.4% | 208% | inactive | 59.3 | inactive
Cc1nc(NC(=O)/C=C/c2ccc(Cl)cc2Cl)sc1C(=O)N(C)C | inactive | 45% | 61.1% | inactive | 182 | inactive
CCC/C(O)=C1\C(=O)CC(C)(C)CC1=Nc1ccccc1OC | inactive | 41.5% | 88.8% | inactive | 276 | inactive
CCn1c(=N)c(S(=O)(=O)c2ccc(C)cc2)cc2c(=O)n3ccccc3nc21 | inactive | 36.8% | 79.5% | inactive | 174 | inactive
CN(C)c1ccc([C@@H]2[C@@H]([N+](=O)[O-])[C@H]3C=Cc4ccccc4N3[C@H]2C(=O)c2ccc(Cl)cc2)cc1 | inactive | 46.5% | 60.6% | inactive | 169 | inactive
